# From PubChem BioAssay AID651813 (National Center for Advancing Translational Sciences (NCATS), 2012)
# About 1,100 (52%) of roughly 2,100 compounds were called active. Inconclusive results (about 27%) are left out. So high a share suggests a set chosen from earlier hits. This is one part of the list. A number with no mark means an inactive call. Calls follow the shape of the dose curve; as a rule, active = well fitted inhibition curve with a large enough effect; inconclusive = small, poorly fitted or top-dose-only effect; inactive = no such curve, though single readings can be large or run the other way.
# Target: DNA dC->dU-editing enzyme APOBEC-3G (Homo sapiens) (UniProt Q9HC16)
# Sequence (Q9HC16 whole entry, looked up): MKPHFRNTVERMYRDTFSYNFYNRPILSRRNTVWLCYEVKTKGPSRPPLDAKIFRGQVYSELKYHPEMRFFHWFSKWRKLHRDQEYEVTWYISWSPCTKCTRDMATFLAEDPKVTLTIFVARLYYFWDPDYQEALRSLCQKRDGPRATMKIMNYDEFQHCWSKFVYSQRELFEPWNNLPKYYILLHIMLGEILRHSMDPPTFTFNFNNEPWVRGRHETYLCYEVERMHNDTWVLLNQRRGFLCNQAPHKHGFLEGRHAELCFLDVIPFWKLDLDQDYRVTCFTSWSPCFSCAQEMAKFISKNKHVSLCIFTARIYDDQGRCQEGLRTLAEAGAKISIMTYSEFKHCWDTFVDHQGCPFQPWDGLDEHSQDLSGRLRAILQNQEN
# Test: qHTS for inhibitors of Vif-A3G interactions: Cherry picks counterscreen;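 also: hits raise yellow fluorescence by blocking Vif-driven A3G-eYFP degradation; nearly all actives have a fitted effect of over 70% in size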;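 as to max response: max response given as percent of control signal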
# Conditions: HeLa A3G-eYFP + Vif (tagged APOBEC3G with the HIV-1 protein that degrades it), eYFP fluorescence, 24 h
# Source text: The recent discovery and characterization of host restriction factors, which provide a potent defense to invading retroviruses, has provided new targets for antiviral drug development. APOBEC3G (A3G) and APOBEC3F (A3F) are potent cytidine deaminases that block HIV-1 replication; HIV-1 expresses the Vif protein, which counteracts A3G and A3F by binding to them and inducing their proteasomal degradation. The Vif-A3G and Vif-A3F interactions provide two potential targets for development of small molecules which can interfere with the ability of Vif to degrade A3G or A3F. […] To identify inhibitors that can interfere with Vif mediated degradation of A3G and A3F, we have developed Hela cell lines that stably express A3G or A3F tagged with eYFP at the C-terminal end (A3G-eYFP or A3F-eYFP, respectively) and Vif. In the absence of an inhibitor, Vif induces degradation of A3G-eYFP and A3F-eYFP, and the cells are not fluorescent. In the presence of an inhibitor, it is expected that Vif will be unable to degrade A3G-eYFP and/or A3F-eYFP, resulting in an increase in yellow fluorescence. In this counterscreen assay, Vif A3G was screened against the cherry picks ordered from the MLSMR. NIH Chemical Genomics Center [NCGC] NIH Molecular Libraries Probe Centers Network [MLPCN] MLPCN Grant: MH093245 Assay Submitter (PI): Vinay Pathak, National Cancer Institute
# A3G-Vif cells were harvested from T225 flask and resuspended in phenol free OPTI-MEM medium with 5% FBS. Then 5 uL of 140,000 cells/mL resuspended cells was dispensed into each well of low base Aurora COC 1,536-well plates (black walled, clear bottom) using a Multidrop Combi dispenser. After overnight culture at 37 deg C with 5% CO2, a total of 23 nL of compounds at 5 selected concentrations from the NPC or positive control (2 mM stock of MG132) in DMSO was transferred to each well of the assay plate using a pintool (Kalypsys, San Diego, CA), and the plates were further incubated at 37 deg C with 5% CO2 for 24 hours. After that, the plates were measured on Acumen Explorer (TTP Lab Tech). The fluorescence was detected by 488 nm/Ex and […].
# Potency is read from the fitted curve at half-maximal effect.
SMILES,Potency,max response [%]
COc1ccc(-c2ccc(OC)c(OC)c2OC)cc1,3.96 µM (active),
Cc1ccccc1-n1c(O)c(/C=C/C=Nc2ccccc2)c(=O)[nH]c1=O,,55.1
C=C1C(=O)OC2C1CCC(C)C1(O)C=CC(=O)C21C (configuration not stated),8.86 µM (active),
Cc1cc(N(CCCl)CCCl)ccc1C=Cc1ccncn1,20.6 µM (active),
COc1ccc2nc(NC(=O)c3nc(S(=O)(=O)Cc4cccc(C)c4)ncc3Cl)sc2c1,,58.8
CCN(CC)c1ccc(/C=C2\C(=O)NC(=S)N(c3ccc(OC)cc3OC)C2=O)o1,18.4 µM (active),
CCN(CC)c1ccc(N=Cc2c(O)n(CCC3=CCCCC3)c(=O)[nH]c2=O)cc1,23.1 µM (active),
O=C1NC(=O)N(c2ccc3c(c2)OCO3)C(=O)/C1=C/c1ccc(N2CCCCC2)o1,23.1 µM (active),
ClCCN(CCCl)c1ccc(C=Cc2ccncn2)cc1,,-8.89
CCN(CC)c1ccc(N=Cc2c(O)n(Cc3ccccc3)c(=O)[nH]c2=O)cc1,13 µM (active),
CC(=O)O[C@@]12CO[C@@H]1C[C@H](OC1OCC(O)C(O)C1O)[C@@]1(C)C(=O)[C@H](O)C3=C(C)[C@@H](OC(=O)[C@H](O)[C@@H](NC(=O)c4ccccc4)c4ccccc4)C[C@@](O)([C@@H](OC(=O)c4ccccc4)C12)C3(C)C (some centres not stated),1.25 µM (active),
Cc1ccc(CNC(=O)c2ccccc2NC(=O)c2nsc3ccccc23)cc1,23.1 µM (active),
Nc1ccc2c3c(cccc13)-c1ccccc1-2,2.31 µM (active),
Cc1cccc(-n2c(/C=C/c3c(C)[nH]c4ccccc34)nc3ccccc3c2=O)c1,18.4 µM (active),
COc1cc(C2C(C#N)=C(N)Oc3cc(O)ccc32)cc(OC)c1OC (configuration not stated),1.77 µM (active),
O=c1nc(/C=C/c2ccc(Cl)cc2Cl)cc(C(F)(F)F)[nH]1,17.7 µM (active),
C=CCn1c(O)c(C(C)=Nc2ccc(N(CC)CC)cc2)c(=O)[nH]c1=O,9.94 µM (active),
CC(=O)Nc1cccc(-c2ccnc3c2CC(C(=O)NCc2ccco2)O3)c1 (configuration not stated),6.27 µM (active),
COc1ccc(-n2cnc3cc(C(=O)N4CCC5(CC4)OCCO5)ccc32)cc1,9.94 µM (active),

SMILES,Potency,max response [%]
NC(=Nc1ccccc1)NN=Cc1c[nH]c2ccccc12,2.23 µM (active),
O=c1c2ccccc2nc(/C=C/c2ccc([N+](=O)[O-])o2)n1-c1ccc(O)cc1,8.86 µM (active),
CN1CCN(c2ccc(/C=C3\C(=O)NC(=S)N(c4cccc(Br)c4)C3=O)o2)CC1,16.4 µM (active),
COc1cccc(C2=CC(c3cc(Br)ccc3F)n3nnnc3N2)c1 (configuration not stated),1.84 µM (active),
CN(C)c1ccc(C(=O)c2ccc(N(C)C)cc2)cc1,1.58 µM (active),
CCCCn1c(O)c(C(=O)/C=C/c2c[nH]c3ccccc23)c(=O)[nH]c1=O,4.44 µM (active),
CCN(CC)c1ccc2c(cc1=O)[C@@H](NC)CCc1cc(OC)c(OC)c(OC)c1-2,2.5 µM (active),
CN1C(=O)/C(=C\c2ccc(N3CCCCC3)o2)C(=O)NC1=S,17.7 µM (active),
CN1/C(=C\C=C2C(=O)NC(=O)NC2=O)C(C)(C)c2ccccc21,2.91 µM (active),
O=C1NC(=S)SC1=Cc1ccc(N(CCCl)CCCl)cc1,15.8 µM (active),
CN1C(=O)C(=Cc2ccc(N3CCCCC3)o2)C(=O)N(C)C1=S,2.91 µM (active),
Cc1cccc(CN2CCCC(C(=O)c3cccc(OC(C)C)c3)C2)n1 (configuration not stated),,2.93
Cc1cc(/C=C2\C(=O)NC(=O)N(c3ccc(Br)cc3)C2=O)c(C)n1C,,8.75
N#CC1=C(N)Oc2c(c(=O)sc3ccccc23)C1c1cccnc1 (configuration not stated),5.59 µM (active),
O=c1[nH]c(CN2CC=C(c3ccccc3)CC2)nc2scc(-c3ccccc3)c12,8.2 µM (active),
CCN(CC)c1ccc(/C=C2\C(=O)NC(=S)N(C)C2=O)o1,14 µM (active),
CC(C)c1ccc(N2C(=O)NC(=O)/C(=C\C=C\c3ccco3)C2=O)cc1,14 µM (active),
CCN1C(=O)/C(=C/c2ccc(N(CC)CC)cc2OC)C(=O)NC1=S,18.4 µM (active),
O=C1NC(=O)N(c2ccc3c(c2)OCO3)C(=O)/C1=C\c1ccc(N2CCCCC2)o1,20.6 µM (active),

SMILES,Potency,max response [%]
O=C(Cc1ccccc1)c1ccccn1,12.5 µM (active),
CN1C(=O)C(=Cc2ccc(N3CCOCC3)o2)C(=O)N(C)C1=S,20.6 µM (active),
CCN(CC)c1ccc(C=C2C(=O)N(C)C(=S)N(C)C2=O)o1,6.27 µM (active),
CN1C(=O)/C(=C/c2ccc(N3CCCCCC3)o2)C(=O)NC1=S,15.8 µM (active),
CCS(=O)(=O)N1N=C(c2cccc(NS(C)(=O)=O)c2)CC1c1ccccc1 (configuration not stated),20.6 µM (active),
Cc1c(Cl)cccc1NC(=O)c1oc2ccc(S(=O)(=O)N3CCC4(CC3)OCCO4)cc2c1C,7.31 µM (active),
COc1cc2c(cc1O)[C@@H]1Cc3ccc(OC)c(O)c3CN1CC2,12.5 µM (active),
CC(C)c1ccc(N2C(=O)NC(=O)/C(=C/C=C/c3ccco3)C2=O)cc1,14 µM (active),
Cc1cccc(-n2c(/C=C/c3ccc([N+](=O)[O-])o3)nc3ccccc3c2=O)c1,5.17 µM (active),
CC(=O)OC1C2(CC3N4C(=O)C5(CO)SSC4(CC31O)C(=O)N5C)OC(C)C(C)(C)C2=O (configuration not stated),12.5 µM (active),
Cc1cccc(-n2c(O)c(/C=C/C=Nc3ccccc3)c(=O)[nH]c2=O)c1,,59.1
COc1ccc(-n2c(/C=C/c3ccc(O)c(OC)c3)nc3ccccc3c2=O)cc1,23.1 µM (active),
CN1C(=O)C(=Cc2ccc(N3CCOCC3)o2)C(=O)N(C)C1=O,23.1 µM (active),
Cc1cc(N2CCCC2)ccc1C=C(C#N)C#N,11.6 µM (active),
O=Cc1c(C(=O)O)n(Cc2ccc(Cl)cc2)c2ccccc12,3.66 µM (active),
CCCCNC(=O)/C(C#N)=c1\s/c(=C\c2ccccc2OC(F)F)c(=O)n1CCCOC,18.4 µM (active),
Cc1nn(Cc2ccccc2)c(C)c1C(=O)OCC(=O)Nc1ccccc1SCC#N,15.8 µM (active),
Cc1ccccc1-n1c(/C=C/c2ccc(N(C)C)cc2)nc2ccccc2c1=O,1.46 µM (active),
CC1=CC(=Cc2sc3ccccc3[n+]2C)C=C(C)O1,20.6 µM (active),
